Among all 96,000 compounds or so, about 20,000 (21%) were called active.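 The calls were made as follows: active = CYP2C19 inhibition above a set limit at 5 µM in the primary screen (cut at about 50% in these data); inactive = the rest.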 These entries were drawn from the full list.
Target: Cytochrome P450 2C19 (Homo sapiens) (UniProt P33261)
Test: blockers of cytochrome P450 2C19 activity – biochemical, luminescence, ADME assay, primary screen (AID 778);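 also: plate controls were negative control wells for no effect and 2.5 mM tranylcypromine positive control for full effect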
Conditions: CYP2C19 Supersomes, luciferin-H EGE luminescence, 30 min; at 5 µM; stronger effect = higher value

Chain of Cytochrome P450 2C19 (Homo sapiens) (P33261 whole entry, looked up): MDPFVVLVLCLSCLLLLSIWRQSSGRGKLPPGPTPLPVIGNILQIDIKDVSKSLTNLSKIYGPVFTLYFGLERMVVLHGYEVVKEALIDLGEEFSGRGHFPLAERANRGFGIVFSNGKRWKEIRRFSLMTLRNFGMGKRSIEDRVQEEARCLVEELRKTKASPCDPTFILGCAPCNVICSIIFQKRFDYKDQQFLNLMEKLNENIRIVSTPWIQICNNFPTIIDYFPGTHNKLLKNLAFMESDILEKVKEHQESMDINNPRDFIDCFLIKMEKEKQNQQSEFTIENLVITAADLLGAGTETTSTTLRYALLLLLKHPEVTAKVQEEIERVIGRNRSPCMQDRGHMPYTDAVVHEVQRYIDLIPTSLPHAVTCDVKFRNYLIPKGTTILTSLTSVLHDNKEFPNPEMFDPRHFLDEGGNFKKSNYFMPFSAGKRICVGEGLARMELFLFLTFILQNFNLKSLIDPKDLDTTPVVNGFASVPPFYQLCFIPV

Row | Compound | inhibition
1 | CCOC(=O)C1CCc2nc3ccccc3c(=O)n21 (configuration not stated) | 17.8% (inactive)
2 | CC(=O)NS(=O)(=O)c1ccccc1 | 4.6% (inactive)
3 | CCC(=O)Nc1ccc(C(=O)Nc2cc(C)on2)cc1 | 14.7% (inactive)
4 | COc1cccc2c1OCC1COc3c(c(=O)n(C)c(=O)n3C)C21 (configuration not stated) | -1% (inactive)
5 | CC(Nc1nc(N2CCCC2)nc2ccccc12)c1ccccc1 (configuration not stated) | 15.5% (inactive)
6 | CC1CC(C)CN(CC(=O)N2c3ccccc3CCc3ccccc32)C1 (configuration not stated) | 24.7% (inactive)
7 | COc1cccc(-c2nnc(N(C)C(=O)c3ccno3)s2)c1 | 11.1% (inactive)
8 | Cn1cccc1C(=O)Nc1nccs1 | 8.5% (inactive)
9 | COc1ccccc1-c1n[nH]c2c1[C@H](C)CC[C@H]2C(C)C | 21% (inactive)
10 | CC(=O)N1CCCc2cc(S(=O)(=O)CCC(=O)N3CCN(c4ccccc4)CC3)ccc21 | 29.1% (inactive)
11 | CCC(C)n1c(-c2cc(OC)c(OC)c(OC)c2)nc2nc3ccccc3nc21 (configuration not stated) | 92.6% (active)
12 | CC(=O)c1c(C)n(-c2ccc(N(C)C)cc2)c2ccc(OCC(N)=O)cc12 | 18.6% (inactive)
13 | Cc1ccc(-c2nn(-c3ccccc3)cc2/C=N/NC(=O)c2ccc3c(c2)OCO3)cc1 | 49.9% (inactive)
14 | COc1ccc(OCc2ccc(-c3nc4ccccc4c(=O)n3N)o2)cc1 | 51.4% (active)
15 | CCOC(=O)c1cccc(NC(=O)C2CCCN(S(=O)(=O)c3cnc[nH]3)C2)c1 (configuration not stated) | 58.5% (active)
16 | CC(C(=O)O)N1C(=O)c2cccc3cccc1c23 (configuration not stated) | -13.8% (inactive)
17 | O=C(c1ccc2c(c1)OCO2)N1CCN(C(=O)c2ccco2)CC1 | 17% (inactive)
18 | O=C(O)/C=C/C(=O)Nc1ccc(F)cc1F | 5.3% (inactive)
19 | Cc1cc([N+](=O)[O-])c(-c2ccc(/C=N/n3cnnc3)o2)cc1Cl | 63.7% (active)
20 | COc1cc2c(cc1OC)C(c1ccncc1)CC(=O)N2 (configuration not stated) | 16.4% (inactive)
21 | CCOC(=O)C1=C(C)N=c2s/c(=C\C(=O)OC)c(=O)n2C1c1ccc(OC)cc1 (configuration not stated) | 67.5% (active)

Row | Compound | inhibition
22 | O=C(NC1CCCCC1)n1c(=O)oc2cc(S(=O)(=O)N3CCCCC3)ccc21 | 6.9% (inactive)
23 | Cc1ccccc1NC(=O)c1cnn(-c2ccccc2)c1NC(=O)c1ccco1 | -2.6% (inactive)
24 | CC(C)NC(=O)C(=O)NCCN1CCN(S(=O)(=O)c2ccc(Cl)cc2)CC1 | 7.4% (inactive)
25 | COc1ccc(Cc2nnc(SCC(=O)c3cccc([N+](=O)[O-])c3)n2C)cc1 | 15.5% (inactive)
26 | O=C(O)CSc1nccn1-c1cccc(Cl)c1 | 43.9% (inactive)
27 | CSc1ccc(C#N)cc1NC(=O)c1cccc(Cl)c1 | 17.9% (inactive)
28 | O=C(c1ccccc1)C(Cn1cncn1)C(Sc1ccccc1)c1ccccc1 (configuration not stated) | 99.3% (active)
29 | CC(=O)C1=C(O)C(=O)N(c2ccc(S(N)(=O)=O)cc2)C1c1ccccc1F (configuration not stated) | -8% (inactive)
30 | CCOc1ccc(Nc2nc(Cc3nnc(SCC(=O)NC4CCCC4)n3C)cs2)cc1 | 53.4% (active)
31 | CC1CCCC(NC(=O)CN2CCN(Cc3ccc(Cl)cc3)C2=O)C1C (configuration not stated) | 18.3% (inactive)
32 | COC(=O)c1ccc(NC(=O)c2ccccc2NS(=O)(=O)c2ccccc2)cc1 | 41.7% (inactive)
33 | Cc1nnc(NC2=NCCCCC2)o1 | -3.5% (inactive)
34 | CCS(=O)(=O)Nc1ccc(C2=NN(S(=O)(=O)c3ccc(F)cc3)C(c3ccco3)C2)cc1 (configuration not stated) | 82.8% (active)
35 | Cc1oc(CC(C)C)c(CN2CCCC2)c1C(=O)O | -15.6% (inactive)
36 | CCCC(=O)Nc1cc(OCC)c(NC(=O)NC2CCCCC2)cc1OCC | 10.5% (inactive)
37 | COc1ccc(Cl)cc1C(=O)NCc1cn(C)nc1C | 10.4% (inactive)
38 | CCOc1ccc(N=Cc2c(O)n(-c3cccc(C)n3)c(=O)c3ccccc23)cc1 | 23.6% (inactive)
39 | COc1cccc(NC(=O)CN(C)S(=O)(=O)c2ccc(C)cc2)c1 | 78.9% (active)
40 | COc1ccc(CC(=O)Nc2ccc(-c3nnc(-c4ccccc4)o3)cc2)cc1 | 18% (inactive)
41 | Oc1ccc2nc(Cc3ccccc3)[nH]c2c1 | 23.6% (inactive)
42 | CC(=O)Nc1ccc(NC(=O)c2sc3nc4c(c(-c5ccc(C)cc5)c3c2N)CCC4)cc1 | -6.7% (inactive)

Row | Compound | inhibition
43 | OC(COc1cccc(OCC(O)CN2CCCC2)c1)CN1CCCC1 (configuration not stated) | 0.1% (inactive)
44 | C[C@@H](Nc1nc(-c2ccccc2)nc2c1oc1ccccc12)C(=O)O | 1.5% (inactive)
45 | COc1ccc(S(=O)(=O)N2CCN(C(=O)c3cccs3)CC2)cc1OC | 43.6% (inactive)
46 | CCCCn1c(CCCNC(=O)CC)nc2ccccc21 | -20% (inactive)
47 | O=C(CSc1nnc(-c2ccco2)o1)NCC(=O)c1ccccc1 | 0.5% (inactive)
48 | CS(=O)(=O)N(CC(=O)N1CCOCC1)c1ccc2c3c(cccc13)CC2 | 32.7% (inactive)
49 | Cc1ccc(-c2noc(CSc3nnc(-c4ccccc4)n3C)n2)cc1 | 88.2% (active)
50 | C=CCN(C(=O)Cn1ncc2c1-c1cc(C)ccc1OC2)c1ccccc1 | 63.4% (active)
51 | C/C(=N/NC(=O)c1cc(Cl)ccc1O)C12CC3CC(CC(C3)C1)C2 | 0.2% (inactive)
52 | Cc1ccc(-c2nc(CS(=O)CC(=O)NC3CCCC3)c(C)o2)cc1 (configuration not stated) | 32.1% (inactive)
53 | O=C1CSC2=NCN(c3ccccc3)CN12 | 3.1% (inactive)
54 | COCCn1c(CN2CCC(Cc3ccccc3)CC2)nc2c1c(=O)n(C)c(=O)n2C | 49.4% (inactive)
55 | CSCCC(Nc1nc2ccccc2s1)C(=O)O (configuration not stated) | 12.6% (inactive)
56 | CCCCSc1[nH]c(=O)c(C(=O)OCC)cc1C#N | 3.8% (inactive)
57 | c1ccc(-c2nnc3n2NC(c2ccc4c(c2)OCO4)S3)cc1 (configuration not stated) | 28.9% (inactive)
58 | CCOC(=O)C1=C(CSc2nnnn2C)N(C)C(=O)NC1c1ccccc1 (configuration not stated) | 79.5% (active)
59 | C=C(C)Cn1c(N2CCN(CC)CC2)nc2c1c(=O)[nH]c(=O)n2C | -24.3% (inactive)
60 | CCC(=O)Nc1ccc(C(=O)CSc2nnc(CNc3ccc(Cl)cc3)o2)cc1OC | 11% (inactive)
61 | Cc1ccc2nc(S(=O)(=O)O)[nH]c2c1 | -14.4% (inactive)
62 | COc1ccc2c(c1)CCc1c(C(=O)N3CCc4ccccc4C3)noc1-2 | 74.1% (active)
